# PubChem BioAssay (EPA / NIEHS)
# Several values for one entry are separate records, joined by “and”; a condition that tells them apart may be missing. Equal entries are not always repeated. Results filed as inconclusive are left out. Where a structure was tested more than once in an assay, its records may differ in their call. Activity calls are given as the source filed them. The calls were made as follows, unless noted: active = hit-call score of the fitted dose curve at least 0.9, where 1 is the maximum; inactive = score below 0.9.
# Key:
# [1] = read-out: Monokine induced gamma interferon (MIG), CXCL9 (gene 4283); assay: BSK_3C_MIG: BioMAP Diversity Plus: 3C Assay for Monokine induced gamma interferon (MIG) Biomarker Activity (AID 2283021); conditions: primary human endothelial cells (HUVEC); actives raise or lower the signal;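 as to AC50: MIG protein level measured by immunoassay in the treated endothelial cultures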
# Outline: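 After 24 h of treatment, human umbilical vein endothelial cultures (3C system) had their MIG biomarker level determined by ELISA, with DMSO serving as negative control.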
# [2] = BSK_3C_SRB: Viability Assessment in the BioMAP Diversity Plus: 3C Assay (AID 2283023); conditions: primary human endothelial cells (HUVEC);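 also: fitted both ways against DMSO so a hit may be signal rise or drop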
# Outline: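 Primary human umbilical vein endothelial cells in the 3C system were read 24 h after compound dosing. Total protein was stained with 0.1% sulforhodamine B after 10% TCA fixation and read at 560 nm, with bidirectional fitting against DMSO as baseline.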
# [3] = BSK_3C_Vis: BioMAP Diversity Plus: 3C Assay for Morphology Visualization (AID 2283025); conditions: primary human endothelial cells (HUVEC);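 also: fitted both ways so gain or loss versus DMSO counts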;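 as to AC50: light microscopy image of cell morphology used as background control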
# Outline: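 Endothelial cells from human umbilical vein were treated with test chemicals for 24 h and inspected by light microscopy for changes in cell conformation.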
# [4] = read-out: Pselectin, SELP (gene 6403); assay: BSK_4H_Pselectin: BioMAP Diversity Plus: 4H Assay for Pselectin Biomarker Activity (AID 2283026); conditions: primary human endothelial cells (HUVEC); actives raise or lower the signal
# Outline: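 Human vascular endothelium from umbilical vein; P-selectin measured by ELISA at 24 h post-dose, with cytotoxicity checked by sulforhodamine B total-protein staining in parallel cultures (0.1% SRB after 10% TCA fixation, read at 560 nm).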
# [5] = read-out: Thrombomodulin, THBD (gene 7056); assay: BSK_3C_Thrombomodulin: BioMAP Diversity Plus: 3C Assay for Thrombomodulin Biomarker Activity (AID 2283029); conditions: primary human endothelial cells (HUVEC); actives raise or lower the signal
# Outline: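 Thrombomodulin ELISA, human primary HUVEC, 24 h post-dose; data fitted in both directions relative to DMSO.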
# [6] = read-out: Vascular endothelial growth factor receptor 2 (Homo sapiens) (UniProt P35968); assay: BSK_4H_VEGFRII: BioMAP Diversity Plus: 4H Assay for Vascular endothelial growth factor receptor 2 (VEGFR2) Biomarker Activity (AID 2283031); conditions: primary human endothelial cells (HUVEC); actives raise or lower the signal;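 as to AC50: cell-surface VEGFR2 protein level quantified by ELISA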
# Outline: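 Primary human umbilical vein endothelial cells in the BioMAP 4H system were dosed with test chemical, and 24 h later VEGFRII was measured by ELISA. Activity was fitted bidirectionally against DMSO as negative control and baseline.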
# [7] = read-out: Human Leukocyte Antigen - DR isotype (HLADR), HLA-DRA (gene 3122); assay: BSK_BE3C_HLADR: BioMAP Diversity Plus: BE3C Assay for Human Leukocyte Antigen - DR isotype (HLADR) Biomarker Activity (AID 2283032); conditions: primary human bronchial epithelial cells; actives raise or lower the signal
# Outline: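 Signal came from an ELISA for HLA-DR in human bronchial epithelial primary cells harvested 24 h after treatment; gain- and loss-of-signal fitting used DMSO controls as reference.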
# [8] = read-out: Vascular cell adhesion molecule 1 (VCAM1), VCAM1 (gene 7412); assay: BSK_4H_VCAM1: BioMAP Diversity Plus: 4H Assay for Vascular cell adhesion molecule 1 (VCAM1) Biomarker Activity (AID 2283033); conditions: primary human endothelial cells (HUVEC); actives raise or lower the signal;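 as to outcome: cell-surface VCAM-1 protein measured by ELISA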
# Outline: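 Endpoint derived from bidirectional fitting against DMSO controls of VCAM-1 ELISA signal in umbilical vein endothelial cells sampled at 24 h following treatment.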
# [9] = read-out: Interferon-gamma inducible Protein 10 (IP10), CXCL10 (gene 3627); assay: BSK_BE3C_IP10: BioMAP Diversity Plus: BE3C Assay for Interferon-gamma inducible Protein 10 (IP10) Biomarker Activity (AID 2283034); conditions: primary human bronchial epithelial cells; actives raise or lower the signal
# Outline: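 Using primary human bronchial epithelial cultures, the assay captures IP-10 by ELISA one day (24 h) after exposure. Parallel SRB staining of total protein flags overt cytotoxicity. Fits run bidirectionally relative to DMSO.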
# [10] = read-out: Monokine induced gamma interferon (MIG), CXCL9 (gene 4283); assay: BSK_BE3C_MIG: BioMAP Diversity Plus: BE3C Assay for Monokine induced gamma interferon (MIG) Biomarker Activity (AID 2283035); conditions: primary human bronchial epithelial cells; actives raise or lower the signal;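 as to outcome: MIG protein measured by ELISA in BE3C cultures after 24 h of dosing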
# Outline: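 MIG level was determined by ELISA after 24 h chemical treatment of primary human bronchial epithelial cells. Values were fitted bidirectionally with DMSO as the negative control and activity baseline.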
# [11] = read-out: Transforming growth factor beta 1 (TGFb1), TGFB1 (gene 7040); assay: BSK_BE3C_TGFb1: BioMAP Diversity Plus: BE3C Assay for Transforming growth factor beta 1 (TGFb1) Biomarker Activity (AID 2283036;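 as to outcome: TGF-b1 protein level measured by ELISA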); conditions: primary human bronchial epithelial cells; actives raise or lower the signal
# Outline: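 In this human primary bronchial epithelial system, an ELISA quantified TGF-b1 one day after dosing. Endpoint changes in either direction were fitted relative to DMSO.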
# [12] = read-out: urokinase plasminogen activator (uPA), PLAU (gene 5328); assay: BSK_BE3C_uPA: BioMAP Diversity Plus: BE3C Assay for urokinase plasminogen activator (uPA) Biomarker Activity (AID 2283038); conditions: primary human bronchial epithelial cells; actives raise or lower the signal;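 as to outcome: uPA protein level quantified by ELISA in cell cultures; uPA read one day after compound addition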
# Outline: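 Human primary bronchial epithelial cells were exposed to chemical for 24 h, then uPA levels were measured by ELISA. Responses were fitted bidirectionally against DMSO as negative control and baseline. Parallel SRB staining of total protein gauged overt cytotoxicity.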
# [13] = read-out: Urokinase-type plasminogen activator receptor (uPAR), PLAUR (gene 5329); assay: BSK_BE3C_uPAR: BioMAP Diversity Plus: BE3C Assay for Urokinase-type plasminogen activator receptor (uPAR) Biomarker Activity (AID 2283039); conditions: primary human bronchial epithelial cells; actives raise or lower the signal;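 as to outcome: cells exposed to compound for one day before measurement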
# Outline: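 A uPAR ELISA serves as the readout, taken 24 h after treating primary human bronchial epithelial cells. Responses in either direction are fitted against DMSO, which defines baseline activity.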
# [14] = read-out: Interleukin-6 (IL6), IL6 (gene 3569); assay: BSK_CASM3C_IL6: BioMAP Diversity Plus: CASM3C Assay for Interleukin-6 (IL6) Biomarker Activity for (AID 2283040); conditions: primary human coronary artery smooth muscle cells; actives raise or lower the signal
# [15] = target: human Vitamin D Receptor (VDR), VDR (gene 7421) (UniProt P11473); assay: ATG_VDR_TRANS: Attagene TRANS-FACTORIAL HepG2 Assay for human Vitamin D Receptor (VDR) (AID 2283022; active = hit-call score of the fitted dose curve at least 0.9, where 1 is the maximum)
# Outline: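 HepG2 cells were transiently transfected with multiple GAL4-UAS reporter units, so signal reflects exogenous chimeric receptor-Gal4 activity. After 24 h compound exposure, reporter mRNA was measured by RT-PCR, fluorescent labelling and capillary electrophoresis, fitted for gain of signal versus DMSO.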
# [16] = BSK_4H_SRB: Viability Assessment in the BioMAP Diversity Plus: 4H Assay (AID 2283027); conditions: primary human endothelial cells (HUVEC);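 also: cells exposed to compound for 24 h before staining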
# Outline: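 Absorbance at 560 nm of SRB-stained total protein served as the viability read-out in confluent primary human umbilical vein endothelium 24 h after chemical treatment. Curves were fitted bidirectionally against DMSO as negative control.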
# Sequence of human Vitamin D Receptor (VDR), VDR (gene 7421) (P11473 whole entry, looked up, the tested form may be a part): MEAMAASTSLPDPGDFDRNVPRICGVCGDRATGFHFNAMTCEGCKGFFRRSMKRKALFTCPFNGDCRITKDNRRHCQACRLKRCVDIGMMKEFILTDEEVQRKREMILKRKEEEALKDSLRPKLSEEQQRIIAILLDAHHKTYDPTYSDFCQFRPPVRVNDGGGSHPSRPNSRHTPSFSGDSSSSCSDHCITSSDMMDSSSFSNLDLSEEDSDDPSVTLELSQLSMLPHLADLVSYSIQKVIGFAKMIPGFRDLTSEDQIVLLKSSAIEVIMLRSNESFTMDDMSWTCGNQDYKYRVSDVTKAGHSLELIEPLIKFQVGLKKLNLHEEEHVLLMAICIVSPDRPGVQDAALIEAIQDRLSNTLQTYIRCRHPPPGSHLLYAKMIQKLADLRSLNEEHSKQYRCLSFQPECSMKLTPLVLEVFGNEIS
smiles,measurement,setting,value
COc1ccc(OC)c(N=Nc2c(O)ccc3ccccc23)c1,outcome,[1],inactive
same,outcome,[2],inactive
same,AC50,[3],13 µM (active)
same,AC50,[4],5.42 µM (active)
same,AC50,[5],9.48 µM (active)
same,outcome,[6],inactive
same,AC50,[7],3.41 µM (active)
same,AC50,[8],20 µM (active)
same,AC50,[9],6.72 µM (active)
same,outcome,[10],inactive
same,outcome,[11],inactive
same,outcome,[12],inactive
same,AC50,[13],5.41 µM (active)
same,outcome,[14],inactive
CCCCCC(C=O)=Cc1ccccc1,outcome,[1],inactive
same,AC50,[2],33.1 µM (active)
same,AC50,[3],37.8 µM (active)
same,AC50,[4],32.7 µM (active)
same,outcome,[5],inactive
same,AC50,[6],31.3 µM (active)
same,AC50,[7],33.1 µM (active)
same,AC50,[8],30.5 µM (active)
same,AC50,[9],30.6 µM (active)
same,outcome,[10],inactive
same,outcome,[11],inactive
same,outcome,[12],inactive
same,outcome,[13],inactive
same,AC50,[14],32 µM (active)
CCC(C)c1cc([N+](=O)[O-])cc([N+](=O)[O-])c1OC(=O)OC(C)C (configuration not stated),AC50,[1],33.2 µM (active)
same,AC50,[2],14.1 µM (active)
same,AC50,[3],12 µM (active)
same,AC50,[4],9.75 µM (active)
same,AC50,[5],20 µM (active)
same,AC50,[6],9.93 µM (active)
same,AC50,[7],15.3 µM (active)
same,AC50,[8],8.04 µM (active)
same,AC50,[9],11 µM (active)
same,AC50,[10],33 µM (active)
same,AC50,[11],13.6 µM (active)
same,AC50,[12],33.7 µM (active)
same,AC50,[13],35 µM (active)
same,AC50,[14],34.1 µM (active)
CC(=O)C1(C)CC2=C(CCCC2(C)C)CC1C (configuration not stated),AC50,[1],20 µM (active)
same,AC50,[2],8.86 µM (active)
same,AC50,[3],8.8 µM (active)
same,AC50,[4],5.95 µM (active)
same,outcome,[5],inactive
same,AC50,[6],5.33 µM (active)
same,AC50,[7],13.8 µM (active)
same,AC50,[8],9.63 µM (active)
same,AC50,[9],25.6 µM (active)
same,AC50,[10],34.9 µM (active)
same,AC50,[11],12.8 µM (active)
same,AC50,[12],20 µM (active)
same,AC50,[13],20 µM (active)
same,AC50,[14],14 µM (active)
CC(C)(CO)[C@@H](O)C(=O)NCCC(=O)O,outcome,[15],inactive
CCOC(=O)C(C#N)=C(c1ccccc1)c1ccccc1,outcome,[1],inactive
same,AC50,[2],25.6 µM (active) and 20 µM (active)
same,outcome,[4],inactive
same,outcome,[16],inactive
same,AC50,[5],8.14 µM (active)
same,outcome,[5],inactive
same,outcome,[6],inactive
same,outcome,[7],inactive
same,AC50,[8],36.9 µM (active)
same,outcome,[8],inactive
same,outcome,[9],inactive
same,outcome,[10],inactive
same,outcome,[12],inactive
same,outcome,[13],inactive
same,outcome,[14],inactive
C=CCCC(=O)/C=C/C1C(C)=CCCC1(C)C (configuration not stated),outcome,[15],inactive
C=C(C)C(=O)OCC(CC)(COC(=O)C(=C)C)COC(=O)C(=C)C,outcome,[1],inactive
same,outcome,[2],inactive
same,outcome,[3],inactive
same,outcome,[4],inactive
same,outcome,[5],inactive
same,outcome,[6],inactive
same,outcome,[7],inactive
same,AC50,[8],19.7 µM (active)
same,outcome,[9],inactive
same,outcome,[10],inactive
same,outcome,[11],inactive
same,outcome,[12],inactive
same,outcome,[13],inactive
same,outcome,[14],inactive
